# Assay results: PubChem BioAssay (NCI)
# This is part of a sample that, as a whole, favours compounds with a hit. Of some 83,000 tested, about 20% had one in any assay.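 Growth was measured after 48 h exposure to one concentration of compound in 96-well plates. Values under 10 count as active.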 Values without a mark were called inactive. The source made the active and inactive calls.
# Columns and labels:
# Experiment in all cases: NCI-60 one-dose screen, 48 h (100 = growth as untreated, 0 = no growth, -100 = all killed)
# A549/ATCC NSCLC = conditions: 10 µM unless noted
# 786-0 renal = conditions: 10 µM unless noted
# DU-145 prostate = conditions: 10 µM unless noted
# SF-268 CNS = conditions: 10 µM unless noted
# SF-539 CNS = conditions: 10 µM unless noted
# UACC-257 melanoma = conditions: 10 µM unless noted
# M14 melanoma = conditions: 10 µM unless noted
# HCT-15 colon = conditions: 10 µM
# HT29 colon = conditions: 10 µM unless noted
# PC-3 prostate = conditions: 10 µM unless noted
# UACC-62 melanoma = conditions: 10 µM unless noted
# SK-MEL-28 melanoma = conditions: 10 µM unless noted
# TK-10 renal = conditions: 10 µM unless noted
# HL-60(TB) leukemia = conditions: 10 µM unless noted
# OVCAR-8 ovarian = conditions: 10 µM unless noted
# OVCAR-5 ovarian = conditions: 10 µM unless noted
# OVCAR-3 ovarian = conditions: 10 µM unless noted
# NCI/ADR-RES ovarian = conditions: 10 µM unless noted
# BT-549 breast = conditions: 10 µM
# MCF7 breast = conditions: 10 µM unless noted
SMILES,growth (A549/ATCC NSCLC),growth (786-0 renal),growth (DU-145 prostate),growth (SF-268 CNS),growth (SF-539 CNS),growth (UACC-257 melanoma),growth (M14 melanoma),growth (HCT-15 colon),growth (HT29 colon),growth (PC-3 prostate),growth (UACC-62 melanoma),growth (SK-MEL-28 melanoma),growth (TK-10 renal),growth (HL-60(TB) leukemia),growth (OVCAR-8 ovarian),growth (OVCAR-5 ovarian),growth (OVCAR-3 ovarian),growth (NCI/ADR-RES ovarian),growth (BT-549 breast),growth (MCF7 breast)
COc1cc(CNCCc2ccc(Cl)cc2)cc(OC)c1O,89.8%,78.3%,91%,73%,68.7%,90.2%,64.8%,54.8%,64.4%,52.9%,61.2%,69.9%,79.6%,54.4%,66.3%,86.7%,61%,44.8%,71.8%,63.7%
CC(=O)O[C@H]1C[C@H](O[C@H]2[C@@H](O)C[C@H](O[C@H]3[C@@H](O)C[C@H](O[C@H]4CC[C@@]5(C)C(CCC6C5C[C@@H](O)[C@]5(C)[C@@H](C7=CC(=O)OC7)CC[C@]65O)C4)O[C@@H]3C)O[C@@H]2C)O[C@H](C)[C@H]1O[C@@H]1O[C@H](CO)[C@@H](O)[C@H](O)[C@H]1O (stereo partly specified),-100% (active),-91.2% (active),-100% (active),-100% (active),-88% (active),-100% (active),-77% (active),-79.1% (active),-86% (active),-6.71% (active),-94.3% (active),-70.5% (active),-91% (active),-46.4% (active),-92.6% (active),-86.1% (active),-100% (active),-69.5% (active),-91% (active),-53% (active)
CC(C)(C)[Si](C)(C)OC1[C@@H](O[Si](C)(C)C(C)(C)C)[C@@H](CNC(=O)NC(=O)CF)O[C@H]1n1cnc2c(NC(=O)Nc3ccccc3)ncnc21 (stereo partly specified),26.2%,61.4%,47.6%,26.6%,92.6%,–,73.2%,80.7%,25.6%,14.5%,76.6%,93.2%,–,17.3%,51.4%,91.5%,19.8%,71%,68.9%,19%
CC(C)OC(=S)[S-].[Au+].c1ccc([PH+](c2ccccc2)c2ccccc2)cc1,84.5%,2.78% (active),50%,18.2%,7.83% (active),28.1%,11.5%,-14.2% (active),55.7%,42.9%,0.794% (active),16.5%,–,1.15% (active),27.2%,73.9%,-43% (active),67.6%,-3.75% (active),2.73% (active)
COc1cc(NCCCCCN=C(N)N)c2ncccc2c1,90.7%,86.3%,103%,3.28% (active),23.8%,79.7%,99.3%,99.2%,62.9%,23.4%,89.3%,89.7%,–,18.2%,32.6%,97.3%,0.151% (active),104%,38.7%,-51.1% (active)
O=C(N/N=C/c1ccc([N+](=O)[O-])o1)c1cc([N+](=O)[O-])cc([N+](=O)[O-])c1O,102%,106%,111%,101%,112%,99.2%,102%,93.3%,97.4%,85.9%,88.9%,113%,121%,93.5%,89.8%,114%,113%,89.1%,103%,84.6%
NC(=O)OCC(CO)(c1ccccc1)c1ccccc1,103%,96.7%,104%,101%,96.8%,105%,99.5%,98.8%,97.9%,93.2%,115%,112%,97.7%,114%,100%,95.3%,100%,108%,107%,99.3%
n1nc(-c2nonc2-c2nn[nH]n2)n[nH]1,95.2%,99%,103%,122%,115%,100%,115%,106%,107%,102%,107%,106%,110%,105%,109%,108%,150%,104%,103%,101%
